Screening results deposited in PubChem by several laboratories.
This is one part of a sample in which hits are shown more often than they occur.
RmlCD inh mix: RmlC and RmlD coupled enzyme inhibitors, primary screen, biochemical, 384-well, compound mixtures, retest; RmlC/RmlD coupled enzyme inhibition, 384-well mixture HTS; inhibition, % at 5.5 µM; 110,000 tested, 0.39% active; AID 1532, 2009; in the data active = inhibition above about 30%, passing the limit was not always enough; inconclusive = no clear call, values can overlap the other calls
HIV RNase H inh-1: HIV-1 RT RNase H inhibitors, primary screen, biochemical, fluorescence; Gag-Pol polyprotein (Human immunodeficiency virus type 1 group M subtype B (isolate …; RT-RNase H RNA/DNA duplex cleavage; inhibition, % at 10 µM; 65,000 tested, 1.9% active; AID 565, 2006; in the data active = inhibition above about 50%
HIV RNase H inh-2: HIV-1 RT RNase H inhibitors, retest, confirmation, biochemical; shares compounds with HIV RNase H inh-1; Recombinant RT RNase H, fluorescent RNA/DNA duplex cleavage; inhibition, % at 10 µM; 1,000 tested, 39% active; AID 651, 2007; in the data active = inhibition above about 48%; inconclusive = no clear call, values can overlap the other calls
* marks the source's active call; other numbers are inactive results; ? = inconclusive; . = not tested or not shown.

SMILES	RmlCD inh mix	HIV RNase H inh-1	HIV RNase H inh-2
COc1ccc(OC)c(S(=O)(=O)NCc2ccccc2)c1	2.8	15.6	.
Cc1cccc(OCC(=O)Nc2cccc(-c3nnc(-c4ccccc4)o3)c2)c1C	2.8	71.0*	66.3*
CC(C)(C)c1nnc2sc(SCC(=O)c3ccccc3)nn2c1=O	0.8	-2.6	.
CCOC(=O)c1cc2c(nc1N)CC(C)(CC)OC2 (stereo unspecified)	1.6	.	.
O=C(Nc1nc(-c2ccncc2)cs1)c1ccco1	-7.1	58.6*	55.7*
CCn1c(SCC(=O)c2ccc(O)c(O)c2)nnc1-c1ccccc1OC	-3.9	81.3*	62.1*
Cc1cc(C)c2c(=O)n(CC(=O)N3CCC(N4CCCCC4)CC3)sc2n1	8.0	83.4*	58.3*
CCCCOC(=O)Nc1cc(Cl)ccc1C	1.6	.	.
O=C(C1CC1c1ccccc1)N1CCOCC1 (stereo unspecified)	164.8	-7.4	.
Cc1cc(C)n2c3c(c(C#N)c2n1)CC(C)(C)OC3	11.2	-3.1	.
CC(C)(C)c1cc(S(=O)(=O)CCc2ccccn2)cc(C(C)(C)C)c1F	-12.8	.	.
COC(=O)CSC1=NS(=O)(=O)c2ccccc21	-4.4	66.4*	-2.1
CCCCc1cc(=O)oc2cc(OCc3nn[nH]n3)c(Cl)cc12	20.4	-7.6	.
O=C(CCc1nc(-c2ccccc2)no1)NCCc1ccccc1	6.9	.	.
COC(=O)c1ccc(OC)c(CSc2nnc(-c3ccc(C)cc3)o2)c1	.	65.8*	47.7
Cc1nnc2sc(-c3ccncc3)nn12	30.5	-6.9	.
CCOc1cc(S(=O)(=O)N2CCCCC2)ccc1F	5.1	.	.
CCn1c(-c2c[nH]c3ccccc23)n[nH]c1=S	2.4	-20.8	.
O=C1CC(c2ccsc2)c2cc3c(cc2N1)OCCO3 (stereo unspecified)	0.6	-76.8	.
CCC(=O)NC(=S)NNC(=O)c1ccc([N+](=O)[O-])cc1	7.0	.	.
COc1cc(C(=S)N2CCCCC2)ccc1O	-6.2	.	.
CCN1CCN(c2ncnc3c2cnn3-c2ccc(Cl)cc2)CC1	9.5	-7.3	.
Cc1cccn2c(=O)c(C=Nc3ccc(Cl)cc3)c(NCCO)nc12	1.2	-17.5	.
COc1ccc(-n2nc3cc(C)c(NC(=O)c4cccnc4)cc3n2)cc1	.	-9.0	.
COc1cc(/C=N/Nc2nn3cnnc3c3ccccc23)ccc1O	15.2	.	.
SMILES	RmlCD inh mix	HIV RNase H inh-1	HIV RNase H inh-2
Cc1ccc(OCC(=O)Nc2ccc(O)c(-c3nc4ccccc4o3)c2)cc1	.	70.2*	26.4
CCOC(=O)CSC1=C(C#N)C(c2ccc(F)cc2)C(C(C)=O)=C(C)N1 (stereo unspecified)	-12.4	73.0*	13.6
O=C1NCCCC2c3c(cc(Br)c(O)c3Br)OC12N1CCOCC1 (stereo unspecified)	-5.4	22.3	.
O=C1CCC(C(=O)Nc2cccc(C(F)(F)F)c2)N1 (stereo unspecified)	-8.9	-7.0	.
Cc1cc2cc(C(c3nnnn3CC3CCCO3)N3CCCc4ccccc43)c(=O)[nH]c2cc1C (stereo unspecified)	-11.4	51.6*	28.7
Cn1nnnc1SCCNCc1ccccc1F	10.3	.	.
Cc1ccc(-n2c(N)c(C(=O)N3CCN(C)CC3)sc2=S)cc1	-4.0	92.6*	63.4*
Cc1ccc(C)c(-n2c(SCC(=O)NCC3CCCO3)nnc2-c2ccoc2C)c1 (stereo unspecified)	-2.0	-2.5	.
CC(C)(C)C1=Nn2c(nnc2-c2n[nH]c3c2CCC3)SC1	-11.5	52.8*	34.9
Cc1ccc(C2C(C#N)=C(N)SC(N)=C2C#N)c(C)c1	-29.1	83.1*	4.2
COC(=O)c1cnc2ccccc2n1	-10.8	.	.
CC1(C)Cc2[nH]c(=S)c(C#N)cc2CO1	-1.8	69.6*	65.1*
Cc1ccc(-c2nnc(N3CCCCC3)c3ccccc23)cc1S(=O)(=O)N1CCN(C)CC1	12.8	-12.3	.
Fc1cccc(F)c1CSc1nc2ccccc2[nH]1	-16.4	.	.
c1cnc2ccc(C(c3nnnn3C3CCCCC3)N3CCN4CCCC4C3)cc2c1 (stereo unspecified)	-10.9	.	.
C=C(C)Cn1c(Sc2nc3ccccc3[nH]2)nc2c1c(=O)[nH]c(=O)n2C	8.9	11.8	.
COC(=O)C1=CN(CC2CCCO2)C=C(C(=O)OC)C1c1ccccc1C(F)(F)F (stereo unspecified)	7.9	.	.
CCN(CC(=O)N1CCCCCC1)S(=O)(=O)c1ccc(Cl)cc1	-0.9	-1.1	.
Cc1sc2nc(SCC(=O)N3CCOCC3)[nH]c(=O)c2c1C	5.3	-4.0	.
CCCSc1nc2c(cnn2-c2ccc(Cl)cc2)c(=O)[nH]1	-7.3	55.8*	66.5*
COC(=O)c1ccc(CSc2nc3c(cnn3-c3ccc(Cl)cc3)c(=O)[nH]2)o1	8.6	58.5*	17.6
Cc1ccc(S(=O)(=O)NCCCC(=O)C=[N+]=[N-])cc1	3.7	-15.4	.
CCOC(=O)c1sc(NC(=O)CSc2nc(-c3ccco3)cc(C(F)(F)F)n2)c(C#N)c1C	-4.5	75.6*	?
O=S(=O)(c1ccc(Nc2ccc3c(c2)OCO3)nc1)N1CCOCC1	7.2	5.6	.
CCCCN(C(=O)NC(=O)C1=C(N2CCOCC2)/C(=C/c2ccccc2)CC1)S(C)(=O)=O	.	-9.7	.
SMILES	RmlCD inh mix	HIV RNase H inh-1	HIV RNase H inh-2
COCCCn1c2nc3ccccc3nc2c2c(=O)n(-c3ccccc3OC)c(C)nc21	.	8.0	.
CCOC(=O)CSc1nc2ccccc2n1CC(=O)N(C(C)C)C(C)C	3.3	-75.9	.
COc1ccc(Oc2ccc(S(=O)(=O)N3CCCCC3)cc2S(=O)(=O)N2CCCCC2)cc1	.	8.3	.
CN(C)C(CNC(=O)c1cccc(S(=O)(=O)N(C)C)c1)c1ccccc1 (stereo unspecified)	-12.3	.	.
O=C(Cc1ccc(S(=O)(=O)N2CCCC2)s1)Nc1nc2c(s1)CCCC2	8.6	75.9*	-3.1
N#Cc1ccc(-c2cccnc2)nc1SCC(=O)Nc1sc2c(c1C#N)CCC2	-4.9	89.8*	42.0
COc1ccc(-c2oc3ncn4nc(Cc5ccccc5)nc4c3c2-c2ccc(OC)cc2)cc1	84.2	25.7	.
COc1ccc(-n2cnnc2SCC(=O)c2cc(C)n(Cc3cccs3)c2C)cc1	-3.2	1.3	.
Cc1cccn2c(=O)c3cc(C(=O)NC(C)C)c(=N)n(Cc4ccncc4)c3nc12	.	-11.0	.
CCCc1cc(C(=O)Nc2sc3c(c2C#N)CCC3)no1	.	60.6*	70.3*
C=CCn1c(SCC(=O)Nc2ccc3c(c2)OCO3)nc2ccccc2c1=O	-12.3	-5.6	.
CC(C)CNc1cc(N2CCCC2)ccc1[N+](=O)[O-]	-0.9	.	.
COc1cccc(C2=NOC(C(=O)N3CCc4ccccc4C3)C2)c1 (stereo unspecified)	4.3	1.5	.
CC(/C=N/n1c(-c2cccnc2)n[nH]c1=S)=C\c1ccccc1	5.0	.	.
CC(c1ccccc1)C1C(C#N)=C(N)SC(N)=C1C#N (stereo unspecified)	4.5	-6.3	.
CCOC(=O)Cn1nnnc1C(CC)N(Cc1cc2ccc(C)cc2[nH]c1=O)C1CCCC1 (stereo unspecified)	131.2	11.5	.
COc1ccccc1OCc1nnc(SCC(=O)NCc2ccco2)n1Cc1ccco1	-15.4	65.5*	20.4
CCN1CCN(c2ccc(NC(=O)c3cccc(OCc4ccccc4)c3)cc2)CC1	-7.7	.	.
CCOC(=O)c1ccc2c(c1)C1C=CCC1C(C(=O)O)N2 (stereo unspecified)	1.1	52.4*	.
O=C(NC1(C(F)(F)F)C(=O)Nc2c1c(=O)[nH]c(=O)n2Cc1ccco1)C1CCCCC1 (stereo unspecified)	10.9	0.9	.
